Measured potencies and affinities stand elsewhere. Calls of active or inactive are those of the source.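 The calls were made as follows: active = a dose-response curve fit returns a half-maximal inhibitory concentration, extrapolated values included; inactive = the fit returns no such concentration.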
target: HMG-CoA reductase [Enterococcus faecalis] (UniProt Q9FD70); test: inhibitors of E. faecalis class II HMGR, confirmation, biochemical, Enterococcus faecalis (AID 1233); settings: purified E. faecalis HMGR, NADPH absorbance 340 nm kinetics; series mostly up to 100 µM

outcome, inactive:
O=C1CC(c2ccccc2)CC2=C1CN(C1CCCCC1)CN2 (configuration not stated)
O=C(CN1CCC2(CC1)OCCO2)c1ccc2cc[nH]c2c1
CCOc1cc(N2CCOCC2)c(OCC)cc1NC(=O)CC12CC3CC(CC(C3)C1)C2
Cc1ccc(-n2c(SCC(=O)N(C)C3CCS(=O)(=O)C3)nc3ccccc3c2=O)cc1 (configuration not stated)
CCN(CC)CCNC(=O)C(=O)NCC1OCCN1C(=O)c1ccc2c(c1)OCO2 (configuration not stated)
COc1ccc(C(=O)/C=C/c2ccc(N3CCCCC3)c([N+](=O)[O-])c2)c(OC)c1
CN(C)C(CNC(=O)CCOc1ccccc1)c1ccco1 (configuration not stated)
C=CCN1CCN(C(c2cc(OC)ccc2OC)c2nnnn2CC2CCCO2)CC1 (configuration not stated)
O=C(c1cccs1)N(c1ccc(F)cc1)C1C=CS(=O)(=O)C1 (configuration not stated)
COc1ccc(CCNc2ccncn2)cc1
CC1CN(C(=O)c2cccc(S(=O)(=O)Nc3ccc(Cl)cc3)c2)CC(C)O1 (configuration not stated)
CC(=O)C1=C(O)C(=O)N(C)C1c1ccccc1F (configuration not stated)
O=c1[nH]ncc2c3ccccc3n(Cc3cccc(Cl)c3)c12
O=C(COC(=O)c1ccc[nH]c1=O)NC1CCCCCC1
CC(C)[C@H](NC(N)=O)C(=O)Nc1cccc(S(=O)(=O)N2CCOCC2)c1
CCOC(=O)c1c(C)nc2ccc(C)cn12
Cc1ccccc1Nc1nnc(SCc2nc3ccccc3c(=O)[nH]2)s1
COc1ccc(CN2CCNC(=O)C2CC(=O)NCCc2c[nH]c3ccccc23)c(OC)c1 (configuration not stated)
CC(Sc1nnc(-c2ccccc2)c(-c2ccccc2)n1)C(=O)Nc1ncc(Cl)cc1Cl (configuration not stated)
COc1ccc(N=CC2=C(O)c3ccccc3C2=O)c(OC)c1
COc1cccc(C(=O)CN2C3=NCCCN3c3ccccc32)c1
CCOC(=O)C1(O)CC(C)=NN1C(=O)c1cccc(Br)c1 (configuration not stated)
CC1CN(C(=O)c2ccncc2)CC(C)O1 (configuration not stated)
COc1cc2c(cc1OC)C(C(=O)Nc1ccc3c(c1)OCCO3)C(c1cccnc1)N(C)C2=O (configuration not stated)
COc1ccc(C(=O)Nc2ccc(NC(=O)c3cnccn3)cn2)cc1
CCOC(=O)Cc1nn(Cc2ccccc2)c(=O)c2ccccc12
CCc1nc(N)nc(N)c1-c1ccc(Cl)cc1
NC(=S)NNC(=O)c1cccc(Br)c1
Cc1csc(NC(=O)c2cnccn2)n1
COC(=O)CNC(=O)CSc1nnc2cc(C)c3ccccc3n12
COc1cc(S(=O)(=O)N2CCC(c3nc4ccccc4s3)CC2)ccc1S(=O)(=O)NC1CCCC1
O=C(NN1S(=O)(=O)c2ccccc2S1(=O)=O)c1ccc(Br)cc1
CCN(CC)C(=S)NC(=O)c1cccnc1
O=C(CC(=O)NN=C1CCCCCC1)NCc1cccnc1
CCOc1ccc(/C=N/NC(=O)CC(=O)Nc2ccc(Cl)c(Cl)c2)cc1
CCOc1ccc(C2C(C#N)=C(N)Oc3cc(C)oc(=O)c32)cc1 (configuration not stated)
Cc1ccc(Cl)cc1N=C(N)N=C(N)N

Source: PubChem BioAssay AID1233 (SRMLSC, 2008)
